A selection: hits, their analogues and other compounds. The true share with any hit is near 7.9%.
MITF inhib – inhibitors of MITF, primary screen, MITF inhibitor project, cell-based, luminescence; TRPM1 promoter luciferase, 24 h; inhibition, % (no concentration beside the values); actives 0.28% (n = 37,000); in the data active = inhibition above about 85%; inconclusive = no clear call, values can overlap the other calls; inactive = below about 68%;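 also: human melanocyte line stably carrying TRPM1 promoter luciferase reporter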
NOMO-1 viab – NOMO-1 AML cell viability reduction, primary screen, STK33 inhibitor project, CellTiter-Glo luminescence; inhibition, % (no concentration beside the values); AID 2330, 2010; NOMO-1 AML viability, 72 h; actives 7.5% (n = 37,000); in the data active = inhibition above about 80%; inconclusive = no clear call, values can overlap the other calls
Hedgehog inh – Hedgehog pathway signaling inhibitors, primary screen, luminescence, Shh-LIGHT2 cells, Gli-luciferase; inhibition, % (concentration not given with the values); actives 2.1% (n = 22,000); Shh-LIGHT2 Gli-luciferase reporter, 30 h;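 active = mean inhibition across valid replicates above about 65%, limit read from the data; inconclusive = mean under the limit, yet half or more replicates past it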;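 also: pathway switched on by Shh-conditioned medium diluted 1 in 25 in low serum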
* = called active by the depositor; ? = inconclusive; · = no result shown.

SMILES	MITF inhib	NOMO-1 viab	Hedgehog inh
C[C@@H]1CN([C@@H](C)CO)C(=O)Cc2cc(NC(=O)CCN3CCOCC3)ccc2O[C@@H]1CN(C)C(=O)NC1CCCCC1	4	-8	-5
COc1ccc(NC(=O)Nc2cccc3c2O[C@@H](CN(C)S(=O)(=O)c2ccc(OC)cc2)[C@H](C)CN([C@H](C)CO)C3=O)cc1	0	16	-14
O=C(COc1ccccc1[N+](=O)[O-])Nc1cc(-c2nc3ccccc3o2)ccc1Cl	-5	-20	·
CCc1ccc(/C=N/n2c(C)nnc2-n2nc(C)cc2C)cc1	3	2	12
CN1C(=O)c2cccc(NC(=O)C3COc4ccccc4O3)c2C1=O (stereo not given)	17	-2	·
FC(F)(F)c1ccc(-c2nnc(SCc3ccncc3)n2Cc2ccco2)cc1	16	20	·
Cc1csc2sc(C=NCc3cccs3)c(C)c12	-6	122*	-4
C[C@@H]1CN([C@H](C)CO)C(=O)Cc2cc(NC(=O)Cc3ccccc3)ccc2O[C@@H]1CN(C)Cc1ccc(Oc2ccccc2)cc1	3	116*	32
Cc1ccccc1NC(=O)CCC(=O)OC1CCC(C(C)(C)C)CC1 (stereo not given)	-11	93*	29
C[C@H](CO)N1C[C@H](C)[C@H](CN(C)Cc2ccc(Oc3ccccc3)cc2)Oc2c(NS(=O)(=O)c3ccc(F)cc3)cccc2C1=O	37	84*	12
C[C@@H]1CN([C@@H](C)CO)C(=O)c2cccc(NC(=O)Nc3ccc(F)cc3)c2O[C@H]1CN(C)Cc1ccc(C(F)(F)F)cc1	46	103*	-12
CC1OC(O[C@H]2CC[C@@]3(C)C(CC[C@]4(C)C3CC=C3C5CC(C)(C)CC[C@]5(C(=O)OC5OC(CO)C(OC6OC(CO)C(O)C(O)C6O)C(O)C5O)CC[C@]34C)C2(C)C)C(O)C(O)C1OC1OCC(O)(COC2OCC(O)C(OC3OCC(OC4OCC(O)(CO)C4O)C(O)C3O)C2O)C1O (stereo not given in full)	8	14	-5
CCC(C)/C=C(C)/C=C/C1=CC2=C(Cl)C(=O)C(C)(OC(C)=O)C(=O)C2=CN1CCCC(=O)O (stereo not given)	9	101*	1
CCN(C(=S)Nc1ccc(C)cc1)c1ccccc1	0	11	-54
Cc1ccc(S(=O)(=O)Nc2ccccc2/C(O)=C(/C#N)c2nc3ccccc3n2C)cc1	-21	7	1
Cc1noc(C)c1S(=O)(=O)Nc1ccc2c(c1)CC(=O)N([C@@H](C)CO)C[C@H](C)[C@@H](CN(C)Cc1ccc(C(F)(F)F)cc1)O2	2	65	24
C[C@H]1CN([C@@H](C)CO)C(=O)c2cccc(NS(=O)(=O)c3ccccc3)c2O[C@H]1CN(C)Cc1ccc(C(=O)Nc2ccccc2N)cc1	11	120*	·
C[C@@H]1CCCCO[C@@H](CN(C)C(=O)Nc2cccc3ccccc23)[C@@H](C)CN([C@H](C)CO)C(=O)c2cc(NS(=O)(=O)c3cn(C)cn3)ccc2O1	14	31	-20
COc1cc(/C=C\C(=O)O)cc(OC)c1OC	·	·	21
CS(=O)(=O)N(CC(=O)Nc1ccc(Oc2ccccc2)cc1)c1cc(Cl)c(Cl)cc1Cl	55	118*	·
C[C@@H]1CN([C@H](C)CO)C(=O)Cc2cc(NC(=O)CCCCCC(=O)Nc3ccccc3N)ccc2O[C@@H]1CN(C)Cc1ccc(-c2ccccc2)cc1	27	141*	·
CCc1ccccc1NC(=O)CN(C)S(=O)(=O)c1c(C)cc(C)cc1C	-10	0	·
Cc1ccc(NC(=O)c2oc3ccccc3c2NC(=O)Cc2coc3ccc(C)cc23)cc1	-6	19	·
C[C@@H]1CN([C@H](C)CO)C(=O)c2cc(NC(=O)Cc3ccccc3)ccc2O[C@H]1CN(C)Cc1ccc(C(=O)Nc2ccccc2N)cc1	8	61	·
CC(=O)NC(=O)C1C=C2C=CC=CC2OC1=Nc1ccc(C(F)(F)F)cc1 (stereo not given)	2	4	-41
SMILES	MITF inhib	NOMO-1 viab	Hedgehog inh
C[C@H]1CN([C@@H](C)CO)C(=O)Cc2cc(NC(=O)Cc3ccccc3)ccc2O[C@H]1CN(C)C	2	26	-17
CNC[C@H]1Oc2ccc(NC(=O)Nc3ccc(OC)cc3)cc2CC(=O)N([C@@H](C)CO)C[C@@H]1C	-4	24	-20
COc1cccc2cc(C(=O)N3CCN(CCN4C(=O)c5cccc6cccc(c56)C4=O)CC3)c(=O)oc12	-9	44	·
COc1cc([C@@H]2c3cc4c(cc3[C@@H](OC3OC5COC(C)OC5C(O)C3O)[C@H]3COC(=O)[C@H]23)OCO4)cc(OC)c1O (stereo not given in full)	40	141*	-13
C[C@H](CO)N1C[C@H](C)[C@H](CN(C)Cc2ccc(C(=O)Nc3ccccc3N)cc2)Oc2c(NS(=O)(=O)c3cccs3)cccc2C1=O	6	88*	·
C[C@@H]1CCCCO[C@H](CN(C)C(=O)Nc2ccc(C(F)(F)F)cc2)[C@@H](C)CN([C@H](C)CO)C(=O)c2cc(NS(=O)(=O)c3ccccc3)ccc2O1	36	70	24
CC(Oc1cccc(NC(=O)c2ccccc2Cl)c1)C(=O)c1ccc(Cl)cc1 (stereo not given)	0	27	·
C[C@H](CO)N1C[C@H](C)[C@H](CN(C)Cc2ccc(Cl)c(Cl)c2)Oc2c(NC(=O)Nc3ccc(F)cc3)cccc2C1=O	37	99*	63
COc1ccc([N+](=O)[O-])cc1NC(=O)COc1ccc(Cl)cc1Br	-12	22	·
COc1cccc(-c2cc(C(=O)NCc3ccco3)c3cc(C)cc(C)c3n2)c1	-26	10	·
O=C(CC1(O)C(=O)N(CCc2ccccc2)c2ccc(Br)cc21)c1ccncc1 (stereo not given)	-2	114*	·
Cc1csc2sc(-c3ccnc(SCc4ccccc4)n3)c(C)c12	-5	-2	-2
C[C@@H]1CN([C@H](C)CO)C(=O)c2cccc(NS(=O)(=O)c3ccc(Cl)cc3)c2O[C@H]1CN(C)Cc1ccc(-c2ccccc2)cc1	12	25	-15
C[C@H](CO)N1C[C@H](C)[C@H](CN(C)Cc2ccc(Oc3ccccc3)cc2)Oc2ccc(NS(=O)(=O)c3ccc(F)cc3)cc2CC1=O	-8	126*	-18
CNC[C@@H]1Oc2c(NS(=O)(=O)c3ccc(OC)cc3)cccc2C(=O)N([C@H](C)CO)C[C@H]1C	-5	1	-2
